According to the supplement of paper PMC10849652:
About 8,800 targets were measured; listed, in parts, are those with a hit and a random draw of the rest. About 0.5% of all pairs of compound and target were hits.

Experiments:
Test in all cases: log2 fold change, soluble protein after heating vs DMSO (PISA); higher = thermal stabilisation; K562 lysate, 10 uM; active = over 0.2 and 3.5 SD of the protein, either way, in both replicates (recomputed)
[1] = compound: Cc1cn(-c2cc(NC(=O)c3ccc(C)c(Nc4nccc(-c5cccnc5)n4)c3)cc(C(F)(F)F)c2)cn1 [nilotinib]
How it was run: (§1)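 The values are log-two fold changes in thermal stability compared with solvent controls and come from duplicates. They were obtained by TMTpro 16plex LC-MS/MS, with channel sums equalised, on the supernatant after 21,000xg for 90 min. That supernatant came from crude K562 extract at 1 mg/mL protein treated with 10 μM compound for 30 min, heated for 3 min across 48°C-58°C, pooled and brought to 0.5% NP-40 at 4°C.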

[2] = compound: Cc1nc(Nc2n[nH]c3c2CN(C(=O)N[C@H](CN(C)C)c2ccccc2)C3(C)C)c2sccc2n1
How it was run: as §1

[3] = compound: Cc1nc(Nc2ncc(C(=O)Nc3c(C)cccc3Cl)s2)cc(N2CCN(CCO)CC2)n1 [dasatinib]
How it was run: as §1

[4] = compound: Cc1ncc(-c2ccnc(Nc3ccc(S(C)(=O)=O)cc3)n2)n1C(C)C
How it was run: as §1

[5] = compound: Cn1cc(-c2ccc3c(c2)CCN3C(=O)Cc2cccc(C(F)(F)F)c2)c2c(N)ncnc21
How it was run: as §1

[6] = compound: Cn1cc(CNCC2CCN(c3ncc(C(=O)NO)cn3)CC2)c2ccccc21 [quisinostat]
How it was run: as §1

[7] = compound: Cn1cncc1[C@@](N)(c1ccc(Cl)cc1)c1ccc2c(c1)c(-c1cccc(Cl)c1)cc(=O)n2C [tipifarnib]
How it was run: as §1

[8] = compound: NC(=O)Nc1cc(-c2cccc(F)c2)sc1C(=O)N[C@H]1CCCNC1
How it was run: as §1

[9] = compound: NC(=O)c1cnc(N[C@@H]2CCCC[C@@H]2N)nc1Nc1cccc(-n2nccn2)c1
How it was run: as §1

[10] = compound: NC1(c2ccc(-c3nc4ccn5c(=O)[nH]nc5c4cc3-c3ccccc3)cc2)CCC1
How it was run: as §1

[11] = compound: NCC(=O)Nc1ccc(-n2nc(C(F)(F)F)cc2-c2ccc3c(ccc4ccccc43)c2)cc1
How it was run: as §1

[12] = compound: O=C(CCCCCCC(=O)Nc1ccccc1)NO [vorinostat]
How it was run: as §1

[13] = compound: O=C(O)c1ccc2c(c1)nc(Nc1cccc(Cl)c1)c1ccncc12 [silmitasertib]
How it was run: as §1

[14] = compound: O=C1NC(=O)C(c2cnc3ccccn23)=C1c1cn2c3c(cc(F)cc13)CN(C(=O)N1CCCCC1)CC2
How it was run: as §1

[15] = compound: c1cn2cc(-c3ccc4cn[nH]c4c3)nc(Nc3ccc(N4CCOCC4)cc3)c2n1 [entospletinib]
How it was run: as §1

Measured: log2 fold change

EIF3I (UniProt Q13347)
active: [12] -0.316
inactive: [1] 0.022 | [2] -0.004 | [3] -0.018 | [4] 0.013 | [5] 0.044 | [6] -0.009 | [7] 0.018 | [8] 0.036 | [9] 0 | [10] -0.013 | [11] 0.022 | [13] 0.061 | [14] -0.005 | [15] 0.005

GFPT1 (UniProt Q06210)
UniProt Q06210, sequence (Q06210 whole entry, looked up): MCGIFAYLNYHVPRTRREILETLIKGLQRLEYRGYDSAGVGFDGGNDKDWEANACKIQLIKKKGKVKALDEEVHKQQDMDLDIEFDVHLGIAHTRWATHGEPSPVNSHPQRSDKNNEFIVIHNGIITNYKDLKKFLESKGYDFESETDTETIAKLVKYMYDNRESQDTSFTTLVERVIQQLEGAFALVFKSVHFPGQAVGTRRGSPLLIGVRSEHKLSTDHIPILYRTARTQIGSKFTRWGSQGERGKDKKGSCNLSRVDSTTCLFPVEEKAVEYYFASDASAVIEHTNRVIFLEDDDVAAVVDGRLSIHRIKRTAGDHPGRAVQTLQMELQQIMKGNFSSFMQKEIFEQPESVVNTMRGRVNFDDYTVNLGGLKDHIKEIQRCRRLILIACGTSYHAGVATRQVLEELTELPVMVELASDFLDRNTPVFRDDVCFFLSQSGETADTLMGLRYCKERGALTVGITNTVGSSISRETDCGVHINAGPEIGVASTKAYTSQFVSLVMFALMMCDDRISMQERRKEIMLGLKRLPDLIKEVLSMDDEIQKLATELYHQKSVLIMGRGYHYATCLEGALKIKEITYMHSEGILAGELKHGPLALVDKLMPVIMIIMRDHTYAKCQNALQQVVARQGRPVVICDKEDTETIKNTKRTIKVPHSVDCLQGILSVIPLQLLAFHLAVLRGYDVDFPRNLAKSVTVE
active: [12] -0.409
inactive: [1] 0.003 | [2] -0.009 | [3] -0.013 | [4] 0.008 | [5] 0.002 | [6] -0.031 | [7] -0.006 | [8] 0.027 | [9] -0.003 | [10] -0.025 | [11] 0.034 | [13] 0.004 | [14] 0.012 | [15] 0.019

EEF1A1P5 (UniProt Q5VTE0)
UniProt Q5VTE0, sequence (Q5VTE0 whole entry, looked up): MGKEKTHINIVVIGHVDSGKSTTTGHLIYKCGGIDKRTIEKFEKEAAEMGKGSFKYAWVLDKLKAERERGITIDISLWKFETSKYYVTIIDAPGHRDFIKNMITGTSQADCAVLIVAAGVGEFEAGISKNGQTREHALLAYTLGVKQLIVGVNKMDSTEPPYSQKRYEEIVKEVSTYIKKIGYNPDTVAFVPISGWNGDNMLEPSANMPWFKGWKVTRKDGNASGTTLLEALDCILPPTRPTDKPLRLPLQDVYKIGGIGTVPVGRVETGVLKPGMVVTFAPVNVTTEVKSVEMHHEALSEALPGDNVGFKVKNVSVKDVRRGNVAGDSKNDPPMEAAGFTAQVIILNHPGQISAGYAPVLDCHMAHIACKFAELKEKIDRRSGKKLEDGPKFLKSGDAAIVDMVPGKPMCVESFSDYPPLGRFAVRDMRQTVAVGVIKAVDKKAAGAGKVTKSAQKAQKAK
inactive: [1] -0.055 | [2] 0.005 | [3] -0.172 | [4] -0.083 | [5] 0.005 | [6] -0.054 | [7] 0.008 | [8] 0.016 | [9] 0.006 | [10] -0.013 | [11] 0.04 | [13] -0.017 | [14] 0.005 | [15] 0.033
active: [12] -0.311

GEMIN4 (UniProt P57678)
UniProt P57678, sequence (P57678 whole entry, looked up): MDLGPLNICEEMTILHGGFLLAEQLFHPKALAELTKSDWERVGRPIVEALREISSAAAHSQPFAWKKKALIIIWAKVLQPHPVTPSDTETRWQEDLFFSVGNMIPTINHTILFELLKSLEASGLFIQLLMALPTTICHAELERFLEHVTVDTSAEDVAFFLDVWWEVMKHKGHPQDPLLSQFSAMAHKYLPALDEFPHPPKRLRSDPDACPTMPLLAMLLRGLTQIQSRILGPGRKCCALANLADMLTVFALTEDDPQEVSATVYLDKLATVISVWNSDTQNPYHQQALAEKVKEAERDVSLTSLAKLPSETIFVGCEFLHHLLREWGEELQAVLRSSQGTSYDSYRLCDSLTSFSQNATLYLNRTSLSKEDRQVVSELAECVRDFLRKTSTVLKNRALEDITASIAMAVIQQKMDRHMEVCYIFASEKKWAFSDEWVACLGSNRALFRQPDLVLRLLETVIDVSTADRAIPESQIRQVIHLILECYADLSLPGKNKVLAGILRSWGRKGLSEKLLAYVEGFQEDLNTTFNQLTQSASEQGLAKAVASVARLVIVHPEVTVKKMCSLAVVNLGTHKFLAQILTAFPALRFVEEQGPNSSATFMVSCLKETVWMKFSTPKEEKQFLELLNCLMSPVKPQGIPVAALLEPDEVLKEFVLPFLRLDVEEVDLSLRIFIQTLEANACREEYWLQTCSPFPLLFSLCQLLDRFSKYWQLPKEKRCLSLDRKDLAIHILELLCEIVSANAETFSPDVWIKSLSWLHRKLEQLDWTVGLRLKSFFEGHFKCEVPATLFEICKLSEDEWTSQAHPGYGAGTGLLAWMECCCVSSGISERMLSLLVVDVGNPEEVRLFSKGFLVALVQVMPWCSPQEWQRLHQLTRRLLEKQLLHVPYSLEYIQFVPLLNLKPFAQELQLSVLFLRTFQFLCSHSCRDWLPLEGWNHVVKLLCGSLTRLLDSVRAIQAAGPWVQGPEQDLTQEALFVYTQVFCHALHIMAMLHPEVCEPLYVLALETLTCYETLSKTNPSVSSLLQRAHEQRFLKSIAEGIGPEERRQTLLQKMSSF
active: [12] -0.435
inactive: [1] -0.001 | [2] -0.014 | [3] -0.047 | [4] -0.001 | [5] 0.101 | [6] -0.056 | [7] 0.006 | [8] 0.077 | [9] -0.001 | [10] -0.097 | [11] -0.025 | [13] 0.1 | [14] 0.019 | [15] 0.034

FDX2 (UniProt Q6P4F2)
inactive: [1] 0.135 | [2] -0.025 | [3] 0.058 | [4] -0.067 | [5] -0.006 | [6] -0.068 | [7] 0.096 | [8] 0.05 | [9] -0.068 | [10] 0.052 | [11] -0.03 | [12] 0.195 | [13] -0.069 | [14] -0.066 | [15] 0.042

ELF2 (UniProt Q15723)
inactive: [1] 0.032 | [2] -0.007 | [3] -0.105 | [4] 0.065 | [5] 0.068 | [6] 0.026 | [7] -0.043 | [8] -0.035 | [9] -0.02 | [10] 0.032 | [11] 0.03 | [12] -0.25 | [13] 0 | [14] -0.011 | [15] -0.03

EMP3 (UniProt P54852)
UniProt P54852, sequence (P54852 whole entry, looked up): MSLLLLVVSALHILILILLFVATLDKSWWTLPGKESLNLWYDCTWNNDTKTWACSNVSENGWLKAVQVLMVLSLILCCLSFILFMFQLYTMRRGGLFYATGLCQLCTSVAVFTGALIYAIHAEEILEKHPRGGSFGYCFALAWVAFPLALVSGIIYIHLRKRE
inactive: [1] 0.007 | [2] 0.094 | [3] -0.046 | [4] 0.02 | [5] -0.046 | [6] -0.144 | [7] 0.031 | [8] 0.013 | [9] -0.035 | [10] -0.008 | [11] 0.013 | [12] -0.022 | [13] -0.05 | [14] -0.014 | [15] 0.144

GDPD1 (UniProt Q8N9F7)
UniProt Q8N9F7, sequence (Q8N9F7 whole entry, looked up): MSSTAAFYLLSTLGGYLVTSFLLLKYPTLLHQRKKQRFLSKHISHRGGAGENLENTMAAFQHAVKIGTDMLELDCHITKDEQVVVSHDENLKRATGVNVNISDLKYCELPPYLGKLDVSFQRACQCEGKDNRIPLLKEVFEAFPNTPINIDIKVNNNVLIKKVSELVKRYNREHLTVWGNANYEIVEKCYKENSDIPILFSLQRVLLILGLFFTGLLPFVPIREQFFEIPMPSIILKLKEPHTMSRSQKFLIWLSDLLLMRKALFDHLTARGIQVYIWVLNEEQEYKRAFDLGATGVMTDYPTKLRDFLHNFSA
inactive: [1] -0.047 | [2] 0.011 | [3] 0.026 | [4] 0.011 | [5] -0.05 | [6] -0.056 | [7] 0.024 | [8] -0.02 | [9] 0.053 | [10] -0.017 | [11] -0.137 | [12] 0.056 | [13] 0.033 | [14] 0.177 | [15] -0.092

GEMIN2 (UniProt O14893)
active: [12] -0.425
inactive: [1] -0.019 | [2] 0.014 | [3] -0.03 | [4] 0.032 | [5] -0.033 | [6] 0.142 | [7] 0.059 | [8] 0.004 | [9] -0.039 | [10] 0.049 | [11] 0.003 | [13] 0.002 | [14] 0.04 | [15] -0.005

EPB41, A0A2R8Y6D0
inactive: [1] -0.033 | [2] 0.312 | [3] 0.091 | [4] -0.044 | [5] -0.021 | [6] -0.017 | [7] -0.055 | [8] 0.043 | [9] -0.042 | [10] -0.054 | [11] 0.082 | [12] 0.094 | [13] 0.037 | [14] -0.08 | [15] 0.016

EXOC5 (UniProt O00471)
active: [12] -0.293
inactive: [1] 0.008 | [2] -0.025 | [3] -0.063 | [4] -0.003 | [5] 0.047 | [6] -0.044 | [7] 0.006 | [8] 0.014 | [9] 0.01 | [10] 0.002 | [11] 0.036 | [13] 0.036 | [14] 0.002 | [15] 0.025

ENO2 (UniProt P09104)
UniProt P09104, sequence (P09104 whole entry, looked up): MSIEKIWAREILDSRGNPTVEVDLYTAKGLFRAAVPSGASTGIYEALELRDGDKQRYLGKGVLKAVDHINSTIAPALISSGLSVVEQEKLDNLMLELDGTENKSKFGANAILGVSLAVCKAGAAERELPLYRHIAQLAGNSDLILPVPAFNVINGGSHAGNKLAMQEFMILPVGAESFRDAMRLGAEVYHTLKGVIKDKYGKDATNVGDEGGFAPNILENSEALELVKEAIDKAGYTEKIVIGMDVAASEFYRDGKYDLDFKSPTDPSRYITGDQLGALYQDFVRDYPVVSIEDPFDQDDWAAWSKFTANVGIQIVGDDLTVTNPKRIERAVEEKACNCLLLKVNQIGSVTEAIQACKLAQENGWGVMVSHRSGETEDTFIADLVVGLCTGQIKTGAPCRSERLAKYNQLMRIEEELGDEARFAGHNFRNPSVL
inactive: [1] 0.006 | [2] 0.017 | [3] 0.036 | [4] 0.025 | [5] 0 | [6] -0.03 | [7] -0.021 | [8] 0.001 | [9] -0.043 | [10] 0.003 | [11] -0.021 | [12] 0.03 | [13] -0.014 | [14] 0.001 | [15] -0.068

GBA2 (UniProt Q9HCG7)
inactive: [1] -0.063 | [2] 0.114 | [3] 0.059 | [4] -0.079 | [5] 0.034 | [6] -0.101 | [7] -0.213 | [8] 0.023 | [9] 0.058 | [10] -0.074 | [12] -0.089 | [13] -0.004 | [14] -0.091 | [15] -0.102

FMNL2 isoform 3 (UniProt Q96PY5)
inactive: [1] -0.1 | [2] -0.087 | [3] 0.101 | [4] -0.018 | [5] -0.028 | [6] -0.1 | [7] -0.012 | [8] -0.047 | [9] 0.002 | [10] -0.021 | [13] -0.027 | [14] 0.045
active: [12] -0.587

GAPVD1 isoform 6 (UniProt Q14C86)
active: [12] -0.292
inactive: [1] 0.006 | [2] 0.005 | [3] -0.05 | [4] -0.005 | [5] 0.044 | [6] -0.029 | [7] -0.02 | [8] 0.032 | [9] 0.013 | [10] 0.026 | [11] -0.033 | [13] 0.04 | [14] -0.001 | [15] -0.002

GART (UniProt P22102)
UniProt P22102, sequence (P22102 whole entry, looked up): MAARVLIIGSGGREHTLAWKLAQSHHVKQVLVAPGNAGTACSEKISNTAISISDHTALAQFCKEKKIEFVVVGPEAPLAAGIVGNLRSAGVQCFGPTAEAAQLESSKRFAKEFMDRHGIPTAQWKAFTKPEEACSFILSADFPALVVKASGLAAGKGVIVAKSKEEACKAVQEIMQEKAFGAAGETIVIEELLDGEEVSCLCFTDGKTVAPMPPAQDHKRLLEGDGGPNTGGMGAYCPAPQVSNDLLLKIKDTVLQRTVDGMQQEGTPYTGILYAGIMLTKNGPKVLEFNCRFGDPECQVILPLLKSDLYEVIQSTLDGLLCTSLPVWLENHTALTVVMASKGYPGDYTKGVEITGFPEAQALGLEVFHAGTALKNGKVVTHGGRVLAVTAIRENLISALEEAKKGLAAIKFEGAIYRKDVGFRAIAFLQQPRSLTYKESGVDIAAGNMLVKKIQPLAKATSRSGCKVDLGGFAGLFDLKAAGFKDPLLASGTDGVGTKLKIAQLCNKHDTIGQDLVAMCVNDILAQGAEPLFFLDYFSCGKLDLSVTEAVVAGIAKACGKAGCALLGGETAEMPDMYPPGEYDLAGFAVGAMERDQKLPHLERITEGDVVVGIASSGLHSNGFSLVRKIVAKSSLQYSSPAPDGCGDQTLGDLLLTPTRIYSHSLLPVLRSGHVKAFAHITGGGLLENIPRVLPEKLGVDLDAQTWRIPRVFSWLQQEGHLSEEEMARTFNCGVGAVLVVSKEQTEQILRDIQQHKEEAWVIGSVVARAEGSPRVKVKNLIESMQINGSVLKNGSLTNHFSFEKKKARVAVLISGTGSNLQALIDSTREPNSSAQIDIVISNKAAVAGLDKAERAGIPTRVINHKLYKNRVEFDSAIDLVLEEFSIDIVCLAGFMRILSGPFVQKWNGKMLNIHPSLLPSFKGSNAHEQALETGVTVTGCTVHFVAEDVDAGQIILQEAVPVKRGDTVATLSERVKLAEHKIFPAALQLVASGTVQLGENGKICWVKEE
active: [12] -0.303
inactive: [1] -0.006 | [2] -0.024 | [3] -0.022 | [4] -0.011 | [5] 0.01 | [6] 0.025 | [7] 0.011 | [8] 0.015 | [9] 0.007 | [10] 0.006 | [11] 0.017 | [13] 0.006 | [14] 0.003 | [15] 0.012

GBF1 (UniProt Q92538)
inactive: [1] -0.021 | [2] 0.02 | [3] -0.088 | [4] 0.027 | [5] 0.021 | [6] -0.04 | [7] -0.003 | [8] 0.054 | [9] 0.018 | [10] -0.034 | [11] -0.019 | [13] 0.023 | [14] 0.043 | [15] 0.008
active: [12] -0.304

GIGYF2 (UniProt Q6Y7W6)
active: [12] -0.252
inactive: [1] 0.004 | [2] -0.03 | [3] 0.006 | [4] 0.007 | [5] 0.024 | [6] -0.011 | [7] -0.09 | [8] 0.026 | [9] 0.007 | [10] -0.04 | [11] -0.001 | [13] -0.007 | [14] -0.042 | [15] 0.017

ESRRA (UniProt P11474)
UniProt P11474, sequence (P11474 whole entry, looked up): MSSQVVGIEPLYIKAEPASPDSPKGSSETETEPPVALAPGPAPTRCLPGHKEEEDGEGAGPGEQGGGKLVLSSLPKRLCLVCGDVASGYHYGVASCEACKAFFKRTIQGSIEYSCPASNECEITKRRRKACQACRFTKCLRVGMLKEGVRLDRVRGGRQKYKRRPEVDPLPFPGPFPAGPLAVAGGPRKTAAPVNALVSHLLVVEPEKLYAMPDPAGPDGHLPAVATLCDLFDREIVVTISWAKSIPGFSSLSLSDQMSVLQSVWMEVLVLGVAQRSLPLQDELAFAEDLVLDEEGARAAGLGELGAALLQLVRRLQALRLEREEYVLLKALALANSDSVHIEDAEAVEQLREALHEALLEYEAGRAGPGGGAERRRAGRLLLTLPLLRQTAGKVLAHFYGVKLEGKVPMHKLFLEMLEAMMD
inactive: [1] -0.121 | [2] 0.016 | [3] 0.061 | [4] 0.035 | [5] -0.096 | [6] -0.038 | [7] 0.008 | [8] 0.158 | [9] -0.016 | [10] 0.016 | [11] -0.094 | [13] 0.063 | [14] 0.026 | [15] -0.034

FAM118A (UniProt Q9NWS6)
UniProt Q9NWS6, sequence (Q9NWS6 whole entry, looked up): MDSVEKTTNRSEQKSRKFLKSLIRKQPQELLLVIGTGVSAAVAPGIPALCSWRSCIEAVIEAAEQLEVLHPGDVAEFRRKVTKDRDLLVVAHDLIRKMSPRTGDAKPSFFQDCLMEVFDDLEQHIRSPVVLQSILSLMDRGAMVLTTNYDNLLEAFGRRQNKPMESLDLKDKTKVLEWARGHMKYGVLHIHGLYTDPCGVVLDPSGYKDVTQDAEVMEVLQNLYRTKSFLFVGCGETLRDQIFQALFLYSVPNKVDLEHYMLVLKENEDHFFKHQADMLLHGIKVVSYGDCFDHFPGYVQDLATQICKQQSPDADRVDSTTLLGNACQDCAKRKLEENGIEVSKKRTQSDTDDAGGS
inactive: [1] -0.017 | [2] -0.03 | [3] -0.043 | [4] -0.003 | [5] -0.082 | [6] -0.103 | [7] 0.016 | [8] 0.013 | [9] 0.003 | [10] -0.023 | [11] 0.027 | [13] 0.024 | [14] -0.003 | [15] -0.014
active: [12] -0.834

FAM120B (UniProt Q96EK7)
active: [12] -0.299
inactive: [1] -0.067 | [2] -0.017 | [3] -0.033 | [4] -0.008 | [5] 0.017 | [6] -0.062 | [7] 0.05 | [8] 0.015 | [9] -0.029 | [10] -0.048 | [11] -0.002 | [13] 0.041 | [14] -0.022 | [15] -0.001
